The values below come from the OligoGym collection.
Also: reference of the scale not given here.

The target of one experiment is KLHL24. The experiment in a line: pooled miR-30 sensor sort-seq; sequence = guide strand. The conditions noted are these: shRNA.
TTGCCTTGGTCAGTCCACCGGC came in with a sensor-assay potency score (higher = more potent) of -0.546.

Turning to TATCTATGAATAGTCACACAGC, the sensor-assay potency score (higher = more potent) was -1.1.

Take TTTACCATTACACACAGACATA: the sensor-assay potency score (higher = more potent) is -1.69.

AAACTTTTCGCTTAGTTGCTGG yielded a sensor-assay potency score (higher = more potent) of -0.446.

As to TATCAGAACAAGTATTATCATC, the sensor-assay potency score (higher = more potent) was -1.27.

Sequence TGGATCATAAGATTGAACCTTA returned a sensor-assay potency score (higher = more potent) of 0.374.

For TTTTGTGACGCCATCTGCCTTT, the sensor-assay potency score (higher = more potent) is -0.286.

The next experiment addresses KLHL5. The experiment is described as above. The conditions noted are these: shRNA.
Regarding TGTGTGATCACAATCCACCAGC, the sensor-assay potency score (higher = more potent) was -0.62.

Regarding TAATGTCTGACTACTATTGGAA, the sensor-assay potency score (higher = more potent) was -0.622.

TTATTGTTGCTTTAAGTCCTTA had a sensor-assay potency score (higher = more potent) of -0.543.

Sequence TTTCTCTACATAAATTTGCATA showed a sensor-assay potency score (higher = more potent) of -0.841.

For the sequence TATCTTTCCACACAGTCTGAGA, the sensor-assay potency score (higher = more potent) was -1.09.

The sequence TAAAATTACATCACACAACTGT had a sensor-assay potency score (higher = more potent) of 0.596.

For TAGCACTGCAACACCGAACTGT, the sensor-assay potency score (higher = more potent) stood at 0.529.

Regarding TTCATTAAAAACTTACAGCATG, the sensor-assay potency score (higher = more potent) was -0.802.

Take TAACATGGGTCGTCTCTCTGGT: the sensor-assay potency score (higher = more potent) was 0.867.

Sequence TTTGACATCAGGCACTTTGTGC returned a sensor-assay potency score (higher = more potent) of -0.672.

The sequence TTGACATCTGTGCACACAGTGT displayed a sensor-assay potency score (higher = more potent) of -0.886.

In turn, TATGCAAATCTGTACAACCTTG registered a sensor-assay potency score (higher = more potent) of -0.563.

The next experiment addresses KLK5. Described as above. The conditions noted are these: shRNA.
For the sequence ACTCTGAAAACTTTCTTCCTGC, the sensor-assay potency score (higher = more potent) was -0.332.

AACATTCTCAACATCTCTGGGA had a sensor-assay potency score (higher = more potent) of 0.475.

The sequence TTTTCTGACTTAGCACGCTGAT came in with a sensor-assay potency score (higher = more potent) of -0.837.

As to TAGAGAGACACGGTCAGCCCAA, the sensor-assay potency score (higher = more potent) worked out at 0.0597.

Sequence TTGATGGGTCTGACATCTTTAG displayed a sensor-assay potency score (higher = more potent) of -1.51.

In the case of TTGATGATGCGGCTGCTGCTGT, the sensor-assay potency score (higher = more potent) is -0.719.

Sequence TTCGTGTAGACACCCGGTCTGT came in with a sensor-assay potency score (higher = more potent) of -0.664.

The sequence TTTCTGACTTAGCACGCTGATA registered a sensor-assay potency score (higher = more potent) of -1.58.

Sequence TTGGGCCTTAGCAACAGCGCGG had a sensor-assay potency score (higher = more potent) of -0.877.

In turn, TCTCGGGTAAGCATCCTCGCAC registered a sensor-assay potency score (higher = more potent) of -0.337.

On to TGAACATTCTCAACATCTCTGG, for which the sensor-assay potency score (higher = more potent) was -0.405.

For the next experiment, the target named is KPRP. The description is as above. Conditions: shRNA.
TAGACTGGCACTTCACCTGTGT: the sensor-assay potency score (higher = more potent) came out at 0.425.

With TAGACTGACATTGAGCCTGGCC, the sensor-assay potency score (higher = more potent) turned out to be 0.158.

The sequence AATCTCAACAGGACACCTCTGT gave a sensor-assay potency score (higher = more potent) of 0.644.

As for TACTGAGGGAAACAGCTGCTGT, the sensor-assay potency score (higher = more potent) was -0.994.

The sequence TAGCCCTTGACTGAAACTGGGG had a sensor-assay potency score (higher = more potent) of -0.902.

On to TCTTAGACTGACATTGAGCCTG, for which the sensor-assay potency score (higher = more potent) is -0.234.

On to TTGGTCTCCATGGCCATCCTGA, for which the sensor-assay potency score (higher = more potent) is -0.799.

Consider TTTCTGTATAACAAACTGGAGC, for which the sensor-assay potency score (higher = more potent) was -1.23.

Consider TTGAACCACCACTTGGCTCTGG, for which the sensor-assay potency score (higher = more potent) worked out at 0.211.

Sequence TAGTTGTTGCAGGTAGCCCTTG yielded a sensor-assay potency score (higher = more potent) of -0.668.
